This note sets out measurements from ChEMBL document CHEMBL2218924, “A broad activity screen in support of a chemogenomic map for kinase signalling research and drug discovery” (Biochem J, 2013).

SMILES strings stand for the structures.

Test [1] concerns the target T1, Serine/threonine-protein kinase TAO2 (Homo sapiens) (UniProt Q9UL54).
T1 sequence (whole entry): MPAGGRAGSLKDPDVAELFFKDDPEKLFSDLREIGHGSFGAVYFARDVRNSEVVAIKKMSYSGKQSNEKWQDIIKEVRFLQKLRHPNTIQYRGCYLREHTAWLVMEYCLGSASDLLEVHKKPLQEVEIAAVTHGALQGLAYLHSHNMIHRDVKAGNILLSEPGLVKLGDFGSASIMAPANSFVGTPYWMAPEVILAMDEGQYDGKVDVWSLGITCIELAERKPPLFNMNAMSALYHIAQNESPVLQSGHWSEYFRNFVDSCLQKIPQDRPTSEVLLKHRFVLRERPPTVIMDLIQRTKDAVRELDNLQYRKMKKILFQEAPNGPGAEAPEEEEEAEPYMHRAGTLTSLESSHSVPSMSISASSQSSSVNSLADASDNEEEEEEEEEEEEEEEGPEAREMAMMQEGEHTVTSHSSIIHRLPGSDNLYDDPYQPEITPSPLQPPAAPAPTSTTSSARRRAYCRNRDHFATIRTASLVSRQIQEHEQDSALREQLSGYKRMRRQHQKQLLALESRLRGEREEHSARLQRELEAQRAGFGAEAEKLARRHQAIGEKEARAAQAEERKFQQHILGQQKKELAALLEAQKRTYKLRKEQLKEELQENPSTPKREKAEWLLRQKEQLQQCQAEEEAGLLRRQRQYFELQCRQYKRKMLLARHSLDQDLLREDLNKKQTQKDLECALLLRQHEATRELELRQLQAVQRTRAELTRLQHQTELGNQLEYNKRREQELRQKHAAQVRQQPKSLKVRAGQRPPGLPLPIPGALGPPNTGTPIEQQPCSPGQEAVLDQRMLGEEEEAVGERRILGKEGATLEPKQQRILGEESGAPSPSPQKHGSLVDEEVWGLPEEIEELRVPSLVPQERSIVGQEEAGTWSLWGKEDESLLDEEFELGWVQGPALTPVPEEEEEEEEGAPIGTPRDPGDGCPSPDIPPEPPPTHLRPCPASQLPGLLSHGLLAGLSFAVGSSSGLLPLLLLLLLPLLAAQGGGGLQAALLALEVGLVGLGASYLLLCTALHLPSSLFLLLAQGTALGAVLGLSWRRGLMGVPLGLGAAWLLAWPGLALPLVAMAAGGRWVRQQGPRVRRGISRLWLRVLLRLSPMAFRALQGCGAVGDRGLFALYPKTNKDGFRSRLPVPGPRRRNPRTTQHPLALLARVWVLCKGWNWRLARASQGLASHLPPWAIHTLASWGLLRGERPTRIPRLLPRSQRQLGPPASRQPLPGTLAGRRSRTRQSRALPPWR
To be noted: at 1 µM.

Test [2] deals with T1, Serine/threonine-protein kinase TAO2 (Homo sapiens). Particulars: at 10 µM.
Test [3] addresses T2, Serine/threonine-protein kinase TAO3 (Homo sapiens) (UniProt Q9H2K8).
T2 sequence (whole entry): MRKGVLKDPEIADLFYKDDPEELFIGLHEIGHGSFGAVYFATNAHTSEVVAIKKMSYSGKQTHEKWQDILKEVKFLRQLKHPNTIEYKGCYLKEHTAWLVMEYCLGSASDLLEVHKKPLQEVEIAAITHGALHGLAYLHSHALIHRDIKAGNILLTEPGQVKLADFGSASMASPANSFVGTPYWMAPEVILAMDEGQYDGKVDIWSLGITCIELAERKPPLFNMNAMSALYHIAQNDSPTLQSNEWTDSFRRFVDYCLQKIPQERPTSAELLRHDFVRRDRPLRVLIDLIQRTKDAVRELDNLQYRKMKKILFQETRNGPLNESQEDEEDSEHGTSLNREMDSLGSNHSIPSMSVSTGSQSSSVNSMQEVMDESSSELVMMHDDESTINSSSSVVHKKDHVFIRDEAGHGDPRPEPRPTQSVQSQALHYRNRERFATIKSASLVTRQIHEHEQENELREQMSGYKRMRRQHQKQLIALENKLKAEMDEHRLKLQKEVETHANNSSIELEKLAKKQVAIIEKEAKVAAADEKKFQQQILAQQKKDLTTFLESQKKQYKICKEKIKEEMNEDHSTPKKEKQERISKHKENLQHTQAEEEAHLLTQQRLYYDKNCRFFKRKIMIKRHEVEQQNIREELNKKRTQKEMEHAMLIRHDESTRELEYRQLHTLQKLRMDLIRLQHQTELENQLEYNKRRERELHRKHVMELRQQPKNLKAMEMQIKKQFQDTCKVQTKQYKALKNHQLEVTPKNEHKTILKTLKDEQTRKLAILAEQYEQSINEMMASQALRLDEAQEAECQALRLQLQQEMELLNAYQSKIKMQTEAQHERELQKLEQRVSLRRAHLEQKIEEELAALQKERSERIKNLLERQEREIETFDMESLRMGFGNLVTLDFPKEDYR
To be noted: at 1 µM.

In test [4] the target is T2, Serine/threonine-protein kinase TAO3 (Homo sapiens). To be noted: at 10 µM.
The target of test [5] is T3, Serine/threonine-protein kinase TBK1 (Homo sapiens) (UniProt Q9UHD2).
T3 sequence (whole entry): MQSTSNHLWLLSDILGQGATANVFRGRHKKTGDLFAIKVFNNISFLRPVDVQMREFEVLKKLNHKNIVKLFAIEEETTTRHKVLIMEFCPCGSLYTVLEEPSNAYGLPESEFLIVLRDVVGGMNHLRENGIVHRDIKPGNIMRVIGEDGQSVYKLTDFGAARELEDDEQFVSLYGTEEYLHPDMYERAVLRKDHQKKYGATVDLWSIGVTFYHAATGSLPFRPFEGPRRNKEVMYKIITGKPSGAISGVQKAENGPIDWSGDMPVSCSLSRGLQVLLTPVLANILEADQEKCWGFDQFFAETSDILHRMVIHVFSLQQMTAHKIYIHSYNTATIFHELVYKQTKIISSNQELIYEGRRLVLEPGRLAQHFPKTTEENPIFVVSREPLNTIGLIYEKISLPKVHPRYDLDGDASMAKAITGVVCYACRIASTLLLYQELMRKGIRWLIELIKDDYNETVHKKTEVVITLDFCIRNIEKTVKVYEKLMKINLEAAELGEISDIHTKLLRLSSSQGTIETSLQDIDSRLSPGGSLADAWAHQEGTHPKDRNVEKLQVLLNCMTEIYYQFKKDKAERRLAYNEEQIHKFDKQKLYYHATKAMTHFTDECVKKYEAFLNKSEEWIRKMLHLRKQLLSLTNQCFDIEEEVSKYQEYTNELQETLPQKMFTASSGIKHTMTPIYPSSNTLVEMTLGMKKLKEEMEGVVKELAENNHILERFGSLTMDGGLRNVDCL
Particulars: at 1 µM.

Test [6] deals with T3, Serine/threonine-protein kinase TBK1 (Homo sapiens). To be noted: at 10 µM.
Test [7] concerns the target T4, TGF-beta receptor type-1 (Homo sapiens) (UniProt P36897).
T4 sequence (whole entry): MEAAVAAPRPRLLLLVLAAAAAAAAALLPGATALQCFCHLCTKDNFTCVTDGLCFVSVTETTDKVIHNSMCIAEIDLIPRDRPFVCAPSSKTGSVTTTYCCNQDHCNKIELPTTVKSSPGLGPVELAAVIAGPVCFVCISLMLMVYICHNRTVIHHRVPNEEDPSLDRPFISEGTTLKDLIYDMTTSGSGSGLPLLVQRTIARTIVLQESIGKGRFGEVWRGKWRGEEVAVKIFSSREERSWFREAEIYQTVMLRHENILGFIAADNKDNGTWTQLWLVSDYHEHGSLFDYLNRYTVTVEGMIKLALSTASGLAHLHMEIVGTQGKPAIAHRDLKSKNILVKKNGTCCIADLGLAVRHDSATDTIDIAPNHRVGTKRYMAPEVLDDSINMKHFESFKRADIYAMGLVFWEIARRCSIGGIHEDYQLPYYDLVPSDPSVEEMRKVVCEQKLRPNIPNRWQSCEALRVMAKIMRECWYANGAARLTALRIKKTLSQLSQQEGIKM
To be noted: at 1 µM.

Test [8] addresses T4, TGF-beta receptor type-1 (Homo sapiens). To be noted: at 10 µM.
The target in test [9] is T5, Inhibitor of nuclear factor kappa-B kinase subunit alpha (Homo sapiens) (UniProt O15111).
T5 sequence (whole entry): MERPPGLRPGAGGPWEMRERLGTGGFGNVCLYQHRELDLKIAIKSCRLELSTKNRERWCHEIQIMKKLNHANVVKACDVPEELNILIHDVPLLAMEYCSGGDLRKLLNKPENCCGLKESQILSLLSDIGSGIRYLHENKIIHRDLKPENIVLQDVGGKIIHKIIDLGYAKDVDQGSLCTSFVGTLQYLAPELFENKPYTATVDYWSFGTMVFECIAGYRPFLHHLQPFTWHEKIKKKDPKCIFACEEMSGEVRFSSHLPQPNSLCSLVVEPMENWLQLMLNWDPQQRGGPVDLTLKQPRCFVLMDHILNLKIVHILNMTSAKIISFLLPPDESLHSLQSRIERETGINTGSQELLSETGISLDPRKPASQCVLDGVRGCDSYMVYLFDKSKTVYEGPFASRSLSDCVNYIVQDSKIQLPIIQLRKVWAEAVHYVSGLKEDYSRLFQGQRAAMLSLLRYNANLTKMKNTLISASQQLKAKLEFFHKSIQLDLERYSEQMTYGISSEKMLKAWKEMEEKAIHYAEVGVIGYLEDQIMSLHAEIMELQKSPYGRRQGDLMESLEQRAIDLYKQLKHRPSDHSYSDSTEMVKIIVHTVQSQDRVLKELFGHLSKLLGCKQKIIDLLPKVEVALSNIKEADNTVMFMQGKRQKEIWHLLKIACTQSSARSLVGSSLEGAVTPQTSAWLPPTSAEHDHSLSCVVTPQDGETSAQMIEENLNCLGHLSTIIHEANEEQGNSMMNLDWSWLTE
To be noted: at 1 µM.

In test [10] the target is T5, Inhibitor of nuclear factor kappa-B kinase subunit alpha (Homo sapiens). To be noted: at 10 µM.
Test [11] has as its target T6, Inhibitor of nuclear factor kappa-B kinase subunit beta (Homo sapiens) (UniProt O14920).
T6 sequence (whole entry): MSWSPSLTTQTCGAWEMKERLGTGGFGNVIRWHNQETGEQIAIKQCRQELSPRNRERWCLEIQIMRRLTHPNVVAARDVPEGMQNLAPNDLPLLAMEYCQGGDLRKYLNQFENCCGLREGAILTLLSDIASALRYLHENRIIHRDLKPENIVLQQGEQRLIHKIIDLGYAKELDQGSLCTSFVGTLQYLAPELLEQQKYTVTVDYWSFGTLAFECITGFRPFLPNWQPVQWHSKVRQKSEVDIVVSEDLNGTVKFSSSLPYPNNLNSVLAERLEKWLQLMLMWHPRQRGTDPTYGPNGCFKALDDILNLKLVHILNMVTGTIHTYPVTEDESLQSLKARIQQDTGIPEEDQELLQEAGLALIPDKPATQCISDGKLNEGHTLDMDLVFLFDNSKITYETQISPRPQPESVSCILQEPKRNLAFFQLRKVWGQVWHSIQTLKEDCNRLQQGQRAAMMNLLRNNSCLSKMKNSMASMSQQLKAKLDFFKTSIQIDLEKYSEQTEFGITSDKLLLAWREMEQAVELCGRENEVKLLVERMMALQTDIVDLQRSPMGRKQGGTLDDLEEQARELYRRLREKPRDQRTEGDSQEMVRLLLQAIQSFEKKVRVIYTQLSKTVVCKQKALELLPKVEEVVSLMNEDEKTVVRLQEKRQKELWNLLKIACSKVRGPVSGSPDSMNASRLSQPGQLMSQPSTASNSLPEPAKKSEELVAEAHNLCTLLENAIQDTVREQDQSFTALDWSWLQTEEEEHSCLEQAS
Particulars: at 10 µM.

The target of test [12] is Insulin receptor (Homo sapiens) (UniProt P06213). To be noted: at 1 µM.
Insulin receptor (Homo sapiens), sequence (P06213 28-758 limits assumed): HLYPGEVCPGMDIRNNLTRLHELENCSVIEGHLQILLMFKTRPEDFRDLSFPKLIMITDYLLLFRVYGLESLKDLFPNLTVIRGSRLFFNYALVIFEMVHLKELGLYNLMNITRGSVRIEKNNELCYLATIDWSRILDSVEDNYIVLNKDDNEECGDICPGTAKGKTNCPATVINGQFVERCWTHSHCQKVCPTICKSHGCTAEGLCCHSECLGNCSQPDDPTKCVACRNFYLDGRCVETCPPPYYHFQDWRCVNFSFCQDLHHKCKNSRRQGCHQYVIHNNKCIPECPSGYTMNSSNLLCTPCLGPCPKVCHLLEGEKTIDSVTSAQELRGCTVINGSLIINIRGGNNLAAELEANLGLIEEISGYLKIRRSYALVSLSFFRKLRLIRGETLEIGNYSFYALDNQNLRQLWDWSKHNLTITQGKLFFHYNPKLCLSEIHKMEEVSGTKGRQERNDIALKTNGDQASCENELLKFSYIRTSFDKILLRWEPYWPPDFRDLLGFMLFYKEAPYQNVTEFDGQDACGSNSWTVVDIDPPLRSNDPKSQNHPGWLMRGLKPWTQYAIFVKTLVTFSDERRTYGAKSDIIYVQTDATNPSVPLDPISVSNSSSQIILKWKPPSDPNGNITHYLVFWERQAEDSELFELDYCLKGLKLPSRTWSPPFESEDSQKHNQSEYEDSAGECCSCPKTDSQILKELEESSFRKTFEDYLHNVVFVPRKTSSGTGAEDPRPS
Insulin receptor (Homo sapiens), sequence (P06213 763-1382 limits assumed): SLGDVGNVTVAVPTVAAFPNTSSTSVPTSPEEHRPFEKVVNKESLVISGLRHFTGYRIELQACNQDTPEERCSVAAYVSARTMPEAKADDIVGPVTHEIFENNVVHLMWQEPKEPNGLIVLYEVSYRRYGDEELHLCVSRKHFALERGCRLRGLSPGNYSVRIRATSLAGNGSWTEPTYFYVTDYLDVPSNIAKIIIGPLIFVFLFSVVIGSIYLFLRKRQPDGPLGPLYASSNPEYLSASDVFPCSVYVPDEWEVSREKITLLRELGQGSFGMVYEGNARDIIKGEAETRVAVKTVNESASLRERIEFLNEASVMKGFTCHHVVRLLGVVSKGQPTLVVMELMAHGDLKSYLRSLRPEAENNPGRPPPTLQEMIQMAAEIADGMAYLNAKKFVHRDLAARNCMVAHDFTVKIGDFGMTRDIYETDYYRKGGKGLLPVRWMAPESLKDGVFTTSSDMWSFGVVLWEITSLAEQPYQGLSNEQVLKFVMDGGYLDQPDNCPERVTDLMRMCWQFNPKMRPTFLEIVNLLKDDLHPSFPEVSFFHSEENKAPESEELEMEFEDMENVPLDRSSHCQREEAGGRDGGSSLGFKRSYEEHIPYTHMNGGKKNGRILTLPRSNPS

The residual activity is the signal under treatment as a percentage of the control signal. With `N#C/C(=C1/Nc2ccccc2S1)c1ccnc(NCCc2cccnc2)n1`, the residual activity came to 68% in test [1]; 24% in test [2]; 84% in [3]; 37% in test [4]; 71% in test [5]; 40% in test [6]. Moreover, the residual activity in test [7] stood at 96%; in test [8], 69%; in test [9], 113%; in [10], 71%; in [11], 83%; in [12], 127%.
